# Source: PubChem BioAssay (Zoeller Lab, School of Medicine, Boston University)
# This is one part of a sample in which hits are shown more often than they occur.
# PL synth Enamine – phospholipid synthesis inhibitors, CHO cells, primary screen, ZR-82 cells, Enamine library, screen 3; calls only at 10 µM; ZR-82 CHO cells, pyrene fatty acid UV survival, CellTiter Blue; peroxisome-deficient CHO-K1 mutant line; plus DGAT-1, DGAT-2 and ACAT inhibitors; 0.4% of 20,000 active;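 active = cell survival signal 2 SD away from solvent-only control wells, confirmed on one or two retests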;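 also: 3 h compound exposure then viability read about one day after UV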
# Calls only; 0 = inactive; + = active, no number.
SMILES,PL synth Enamine
CN=c1scc(-c2cc3ccccc3o2)n1/N=C/c1cccc(C(F)(F)F)c1,0
O=C1NC2(Oc3ccccc3C3CC(c4ccccc4)=NN32)/C(=C/c2cccc(OCc3ccccc3)c2)S1 (centres undefined),+
O=C1OC(c2ccc(C(F)(F)F)cc2)=N/C1=C\c1ccccc1OC(F)F,0
O=[N+]([O-])c1ccc(N=Nc2ccc(NCC(F)(F)C(F)F)cc2)c(Cl)c1,+
Cc1cc(C(=O)COC(=O)/C=C/c2ccc(Br)o2)c(C)n1C,0
O=C(Cn1nnc2ccccc2c1=O)C12CC3CC(CC(C3)C1)C2,0
S=C(NNc1ccnc2cc(Cl)ccc12)Nc1ccccc1Cl,+
Cc1sc2ncnc(NCC(C)O)c2c1C (centres undefined),0
CSc1ccccc1-c1nc(=S)nc(N)[nH]1,0
Fc1ccc(NC(=S)Nc2ccc(Cl)c(Cl)c2)cc1Cl,0
CN1/C(=C\C=N\N=C2c3ccccc3-c3ccccc32)C(C)(C)c2ccccc21,+
COc1ccccc1-c1nnc2n1N=C1CCCCC1S2 (centres undefined),0
C=CCN=c1scc(-c2ccc(OC(F)F)cc2)n1/N=C(\C)c1ccc2c(c1)OCCO2,0
O=[N+]([O-])c1ccc(N/N=C/c2ccc(-n3nncc3C34CC5CC(CC(C5)C3)C4)cc2)cc1,+
CN1/C(=C\P(=Nc2ccc([N+](=O)[O-])cc2)(c2ccccc2)c2ccccc2)C(C)(C)c2ccccc21,0
Cn1nnnc1SCc1nc(N)nc(Nc2ccccc2)n1,0
S=C1Nc2cccc3cccc(c23)N1,0
Fc1cc(Cl)ccc1NC(=S)Nc1ccc(Cl)c(Cl)c1,+
c1ccc(N/N=C2\CCCc3ccccc32)nc1,0
CCOC(=O)c1c(C)[nH]c(C(=O)C(C)N2CC(C)OC(C)C2)c1C (centres undefined),0
CSc1ccccc1N=C/C=C1/N(C)c2ccccc2C1(C)C,0
CN(C)c1ccc(/C=C/c2ccc3ccccc3[n+]2C)cc1,0
Cc1nn(-c2ccccc2)c2c1P(=S)(Nc1ccc([N+](=O)[O-])cc1)/C(=C1/N(C)c3ccccc3C1(C)C)C=N2 (centres undefined),0
CCN=c1scc(-c2ccc(C)cc2)n1/N=C(\C)c1ccc(C)o1,0
C=CCOC(=O)CC1Sc2ccccc2NC1=O (centres undefined),0
SMILES,PL synth Enamine
C/C(=N\Nc1ncnc2sc(C)c(C)c12)c1ccc(Cl)s1,+
CN=c1scc(-c2ccc(Cl)cc2Cl)n1/N=C/c1ccc(SC)cc1,0
c1ccc(CC23OC4C5C6CC(C7C6C4C72)C53)cc1 (centres undefined),0
Oc1c(Br)cc(/C=C/c2nc3ccccc3s2)cc1Br,0
O=[N+]([O-])c1cc(C(F)(F)F)cc([N+](=O)[O-])c1N/N=C1/CCCc2ccccc21,0
O=S(=O)(NN=C1c2ccccc2-c2ccccc21)c1ccccc1,0
Clc1ccccc1/C=N/NC1=Nc2cccc3cccc1c23,0
CN(C)c1ccc(N=Nc2ccc([N+](=O)[O-])cc2C(F)(F)F)cc1,+
Fc1ccc(NN=C2c3ccccc3-c3ccccc32)cc1,+
O=S(=O)(/C=C/c1ccc(Cl)cc1)N1CCCC1c1ccc2c(c1)OCCCO2 (centres undefined),0
CCCCCCCCCCCCSCCS(=O)(=O)OCC(F)(F)F,0
Cn1c(SC2CCOC2=O)nnc1-c1ccco1 (centres undefined),0
O=[N+]([O-])c1cccc(-n2nncc2C23CC4CC(CC(C4)C2)C3)c1,0
CC1(C)CC(=O)C=C(NNc2nc(C(Cl)(Cl)Cl)nc3ccccc23)C1,0
S=C(N/N=C1\CC2CC=CC12)NC1CCCCC1 (centres undefined),0
C=CCN=c1scc(-c2cccc(Cl)c2)n1/N=C/c1ccc2c(c1)OCO2,0
O=c1cc(CSc2ccc(F)c(F)c2)nc2ccc(Br)cn12,0
CC(=O)c1cc(CCC(=O)NC2CCCCCC2)oc1C,0
CN1/C(=C2\C=NN(c3ccccc3)P2(=Nc2ccc([N+](=O)[O-])cc2)c2ccccc2)C(C)(C)c2ccccc21 (centres undefined),0
c1nc(N2CCCCC2)c2c3c(sc2n1)CCCC3,0
O=c1c2ccccc2nnn1CN1CCN(S(=O)(=O)c2ccc3c(c2)CCC3)CC1,0
CC[n+]1ccc(/C=C/c2ccc(N(C)C)cc2)cc1,+
CN1/C(=C\C=Nc2ccc(I)cc2)C(C)(C)c2ccccc21,0
O=C(COC(=O)/C=C/c1ccc(Br)o1)NC1CCS(=O)(=O)C1 (centres undefined),0
O=C1NC2(Oc3ccc(Br)cc3C3CC(c4ccccc4)=NN32)/C(=C/c2ccccc2)S1 (centres undefined),+
SMILES,PL synth Enamine
Fc1ccc(NC(=S)NNc2ccnc3cc(Cl)ccc23)cc1,0
CN(C)c1ccc(N=Cc2cc([N+](=O)[O-])ccc2OC(F)F)cc1,0
CCC1(C)Oc2ccccc2C2CC(c3ccccc3)=NN21 (centres undefined),0
C/C(=N\NC(=O)NC1CCCCC1)c1ccc(Cl)s1,0
Brc1ccccc1C=C(c1nc2ccccc2s1)c1nc2ccccc2s1,0
O=C(CS(=O)c1ccc(SC(F)(F)C(F)(F)C(F)(F)F)cc1[N+](=O)[O-])NC1CCS(=O)(=O)C1 (centres undefined),0
CCOC(=O)c1c(N)sc(C(N)=O)c1C,0
c1ccc(NNC2=Nc3cccc4cccc2c34)cc1,+
CC1(C)C2CCC1(CS(=O)(=O)NC1CCCC1)C(=O)C2 (centres undefined),0
C=CCSc1nnc(NC(=O)C2CCCCC2)s1,0
c1ccc(N=Nc2c3[nH]c4ccccc4nc-3c3ccccc23)cc1,+
CC(C)(C)NC(=O)C1=CC=CN2CCS(=O)(=O)N=C12,0
O=[N+]([O-])c1ccc(Cc2cc[n+](-c3nc4ccccc4nc3[N-]S(=O)(=O)c3ccc([N+](=O)[O-])cc3)cc2)cc1,0
c1ccc(C2=NN3C(C2)c2ccccc2OC32CCCC2)cc1 (centres undefined),0
Cc1cc(Sc2nc(N)ncc2[N+](=O)[O-])ncn1,0
CN(C)c1ccc(/C=C/c2cccc[n+]2C)cc1,0
O=C1Nc2ccc(Br)cc2C1=C(c1nc2ccccc2s1)c1nc2ccccc2s1,+
CC1(C)Oc2ccccc2C2CC(c3ccc(-c4ccccc4)cc3)=NN21 (centres undefined),0
O=[N+]([O-])c1ccc(C2NS(=O)(=O)N=C3CCCCCN32)cc1 (centres undefined),0
O=[N+]([O-])c1ccc(N/N=C2\CCc3ccccc32)cc1,+
c1ccc(N=Nc2ccc(-n3nncc3C34CC5CC(CC(C5)C3)C4)cc2)cc1,0
CC(C)NC(=S)N/N=C/C1=CCC2CC1C2(C)C (centres undefined),+
O=[N+]([O-])c1ccc(N/N=C2\CCCCc3ccccc32)cc1,+
c1ccc2c(N=Nc3c4[nH]c5ccccc5nc-4c4ccccc34)cccc2c1,0
Oc1c(Br)cc(Br)cc1/C=N/n1cnnc1,0
SMILES,PL synth Enamine
O=P1(NCc2cccnc2)C=C(c2ccccc2)OC(c2ccccc2)=C1,0
C=CCN1C(=O)/C(=C/c2c(NCCCn3ccnc3)nc3c(C)cccn3c2=O)SC1=S,0
NC(=O)COC(=O)c1ccc([N+](=O)[O-])o1,0
Nc1ccc([N+](=O)[O-])cc1C(F)(F)F,0
C=CCN=c1scc(-c2cc3ccccc3o2)n1/N=C/c1ccccc1Br,0
Cc1cc([N+](=O)[O-])ccc1NP1(=O)/C(=C2/N(C)c3ccccc3C2(C)C)C=NN1c1ccccc1 (centres undefined),0
